Among the data in PubChem BioAssay (NCATS) are Potency, activity, negative = cell killing and activity change, negative = cytotoxicity values, retold here.

Records with an inconclusive call do not appear. Values without a mark were called inactive. Activity calls are given as the source filed them. The call rests on the fitted dose curve; in most records, active means well fitted curve in the direction sought with a large enough effect; inconclusive means small, poorly fitted or top-dose-only effect, or another doubt; inactive means no such curve, though single readings can be large; an effect the other way counts as inactive or inconclusive.

For one test, the system named is HeLa. The test is described as follows: Primary qHTS to identify gynecologic anti-cancer compounds using libraries of approved drugs and bioactive compounds (AID 1345084). Further: nearly all actives have a fitted effect of over 55% in size. Further: potency means the concentration at half of the fitted maximal effect. The settings on record: Gynecologic cancer cell panel viability, ATPlite luminescence, 48 h; series mostly up to 57.5 µM. Summed up: (§1)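 48 h compound exposure at 37 C, 5% CO2; five-point qHTS. ATPlite luminescence readout of cell ATP.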
For orientation: Quantitative high-throughput screening tests each substance at several concentrations.

A further test concerns Hek293T. The test is described as above. The settings on record: Gynecologic cancer cell panel viability, ATPlite luminescence, 48 h, control line for the selectivity index; series mostly up to 57.5 µM. Summed up: as §1
For orientation: Cellular ATP, detected with luciferase, serves as a proxy for viable cell number.

The subject of the next test is JEG-3. The test is described as above. The settings on record: Gynecologic cancer cell panel viability, ATPlite luminescence, 48 h; series mostly up to 57.5 µM. Summed up:
as §1

The subject of the next test is OV90. Described as above. The settings on record: Gynecologic cancer cell panel viability, ATPlite luminescence, 48 h; series mostly up to 57.5 µM. The gist of the method:
as §1

A further test relates to PA-1. The test is described as above. Conditions: Gynecologic cancer cell panel viability, ATPlite luminescence, 48 h; series mostly up to 57.5 µM. The gist of the method:
as §1

In a further test the test system is SKOV3. The description is as above. Conditions: Gynecologic cancer cell panel viability, ATPlite luminescence, 48 h; series mostly up to 57.5 µM. Summed up: as §1
Another test has as its system Tov-21-G. Described as above. Conditions: Gynecologic cancer cell panel viability, ATPlite luminescence, 48 h; series mostly up to 57.5 µM. Summed up: as §1
The subject of the next test is Tov112D. Described as above. The settings on record: Gynecologic cancer cell panel viability, ATPlite luminescence, 48 h; series mostly up to 57.5 µM. The gist of the method:
as §1

Test [1] is described as follows: Drug repurposing screens with cells derived from glioblastoma tumor samples (AID 1345199). Further: nearly all actives have a fitted effect of over 40% in size. Conditions: GBM patient neurospheres viability, ATP luminescence, 48 h. Summed up: (§2)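 Primary testing used CD133+ neurospheres from four GBM patients, seven concentrations, 48 h exposure and ATP-based viability; confirmation added three slower-growing patient lines.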
The next test deals with astro. The test is described as above. The settings on record: viability, ATP luminescence, 48 h; series mostly up to 45.9 µM. The gist of the method: as §2
[2] abbreviates: at 45.9 µM (top of the series), tumour line B.
The mark [3] stands for this setting: at 45.9 µM (top of the series), tumour line D.
Where [4] appears, read: at 46 µM (top of the series), tumour line A.
Setting [5] is: at 46.1 µM (top of the series), tumour line C.
Where [6] appears, read: at 20 µM (top of the series), tumour line C.
Setting [7] is: at 21.2 µM (top of the series), tumour line B.
[8] abbreviates: at 21.2 µM (top of the series), tumour line D.
Setting [9] is: at 21.3 µM (top of the series), tumour line A.
On the % scale 0 is the no-effect control and ±100 the full control effect.

`CN(C)CC/C=C1/c2ccccc2COc2ccc(CC(=O)O)cc21`: the Potency entry in the test on HeLa, with Hek293T, with JEG-3, in the test on OV90, with PA-1 and with SKOV3 was “inactive” throughout. In addition, the Potency entry with Tov-21-G, with Tov112D and with astro was “inactive” throughout. Also, the activity, negative = cell killing in test [1] (setting [2]) was -11.5%; in test [1] (setting [3]), 1.66%; in test [1] (setting [4]) it was -15.4%; in test [1] (setting [5]), 4.5%.
As for `NC(CO)(CO)CO`, the Potency entry in the test on HeLa, in the test with Hek293T, in the test on JEG-3, in the test with OV90, in the test with PA-1 and with SKOV3 was “inactive” each time. Further, the Potency result with Tov-21-G, in the test with Tov112D and in the test on astro was “inactive” each time. Also, the activity, negative = cell killing in test [1] (setting [2]) was -1.58%; in test [1] (setting [3]), 6.44%; in test [1] (setting [4]), -13.6%; in test [1] (setting [5]), 0.171%.
In the case of `Cc1onc(-c2c(Cl)cccc2Cl)c1C(=O)N[C@@H]1C(=O)N2[C@@H]1SC(C)(C)[C@@H]2C(=O)O`, the Potency result with HeLa, in the test with Hek293T, with JEG-3, with OV90, in the test on PA-1 and with SKOV3 was “inactive” in each case. Further, the Potency result with Tov-21-G, with Tov112D and with astro was “inactive” in each case. Besides, the activity, negative = cell killing in [1] (setting [2]) is -4.57%; in test [1] (setting [3]) it was -12.2%; in [1] (setting [4]), -8.27%; in test [1] (setting [5]), 12.2%.
On to `CCn1cc(C(=O)O)c(=O)c2cnc(N3CCCC3)nc21`, for which the activity change, negative = cytotoxicity in the test on HeLa was -17.6% [at 11.6 µM]; in the test on Hek293T, 1.62% [at 11.6 µM]; in the test with JEG-3, -0.757% [at 11.6 µM]; with OV90, -1.88% [at 11.6 µM]; in the test with PA-1, 3.4% [at 11.6 µM]; with SKOV3, 27% [at 11.6 µM]. Moreover, the figures for the activity change, negative = cytotoxicity in the test on Tov-21-G and in the test on Tov112D were 5.91% [at 11.6 µM] and 5.36% [at 11.6 µM], respectively. Moreover, the activity, negative = cell killing is -8.14% in test [1] (setting [6]), -5.2% in test [1] (setting [7]), -3.67% in test [1] (setting [8]) and -24.5% in test [1] (setting [9]). The Potency result with astro was “inactive”.
As for `Cc1ccc(Nc2c(F)cccc2Cl)c(CC(=O)O)c1`, the Potency entry with HeLa, with Hek293T, in the test on JEG-3, in the test on OV90, in the test on PA-1 and in the test on SKOV3 was “inactive” in each case. Further, the Potency entry with Tov-21-G and in the test with Tov112D was “inactive” in each case. In addition, the activity, negative = cell killing was -6.28% in test [1] (setting [2]), -3.08% in [1] (setting [3]), -32.8% in test [1] (setting [4]) and -3.92% in [1] (setting [5]).
As to `COc1cc(OC)cc(OC)c1`, the Potency result in the test on HeLa, in the test with Hek293T, with JEG-3, with OV90, in the test on PA-1 and with SKOV3 was “inactive” in each case. For the same molecule, the Potency entry with Tov-21-G and with Tov112D was “inactive” each time. For the same molecule, the activity, negative = cell killing in test [1] (setting [2]) was -3.53%; in test [1] (setting [3]), 7.76%; in [1] (setting [4]), -12.5%; in test [1] (setting [5]), -1.01%.
Take `CCN(CC)C(=O)N1CCN(C)CC1`: the Potency entry with HeLa, with Hek293T, in the test on JEG-3, in the test with OV90, with PA-1 and with SKOV3 was “inactive” in each case. For the same molecule, the Potency result with Tov-21-G, with Tov112D and in the test with astro was “inactive” each time. Also, the activity, negative = cell killing was -9.76% in test [1] (setting [7]), -28.5% in test [1] (setting [8]) and -8.09% in test [1] (setting [9]).
Regarding `CCOC(=O)[C@H](CCc1ccccc1)N[C@@H](C)C(=O)N1Cc2ccccc2C[C@H]1C(=O)O`, the Potency result in the test on HeLa, with Hek293T, in the test on JEG-3, in the test with OV90, in the test on PA-1 and with SKOV3 was “inactive” in each case. Moreover, the Potency entry in the test with Tov-21-G, in the test with Tov112D and with astro was “inactive” each time. Further, the activity, negative = cell killing was -8.88% in [1] (setting [2]), -11.4% in [1] (setting [3]), -15.3% in test [1] (setting [4]) and 11.9% in test [1] (setting [5]).
For `CC(=O)Nc1c(I)cc(I)c(C(=O)O)c1I`, the Potency result with HeLa, in the test on Hek293T, with JEG-3, in the test on OV90, with PA-1 and in the test on SKOV3 was “inactive” throughout. Further, the Potency entry with Tov-21-G, in the test with Tov112D and in the test on astro was “inactive” in each case. In addition, the activity, negative = cell killing in test [1] (setting [2]) is -18.2%; in test [1] (setting [3]) it was -1.85%; in test [1] (setting [4]) it was -31.3%; in test [1] (setting [5]) it was 23.7%.
Consider `OC[C@@H](O)[C@@H](O[C@@H]1O[C@H](CO)[C@H](O)[C@H](O)[C@H]1O)[C@H](O)[C@@H](O)CO`, for which the Potency result with HeLa, in the test with Hek293T, in the test on JEG-3, in the test with OV90, in the test on PA-1 and in the test with SKOV3 was “inactive” each time. Further, the Potency result in the test on Tov-21-G, in the test with Tov112D and in the test with astro was “inactive” throughout. Moreover, the activity, negative = cell killing is -6.48% in test [1] (setting [2]), -4.42% in test [1] (setting [3]), -40.2% in test [1] (setting [4]) and -3.02% in test [1] (setting [5]).
Turning to `COC(=O)[C@@H]1CC2=CC(=O)CC[C@]2(C)[C@@]23O[C@@H]2C[C@@]2(C)[C@@H](CC[C@@]24CCC(=O)O4)[C@H]13`, the Potency result in the test on HeLa, in the test with Hek293T, in the test on JEG-3, with OV90, in the test with PA-1 and with SKOV3 was “inactive” each time. Moreover, the Potency result with Tov-21-G, with Tov112D and with astro was “inactive” each time. Also, the activity, negative = cell killing in test [1] (setting [2]) was -3.02%; in test [1] (setting [3]) it was -20%; in test [1] (setting [4]), -25%; in [1] (setting [5]), -18.4%.
In the case of `CC(C)N=C(N)/N=C(\N)Nc1ccc(Cl)cc1`, the Potency result with HeLa, in the test with Hek293T, in the test with JEG-3, with OV90, with PA-1 and with Tov-21-G was “inactive” each time. The Potency entry in the test with Tov112D and in the test on astro was “inactive” in each case. In addition, the Potency in the test with SKOV3 is 28.2 µM (active). The activity, negative = cell killing in [1] (setting [6]) was -3.45%; in [1] (setting [7]) it was -11.2%; in test [1] (setting [8]), -20.6%.
